# Measured values published in the supplement of paper PMC7411054.
# Columns and labels:
# Test in all cases: lowest phenotypically active concentration; higher = less potent
# Conditions in all cases: treatment time: 24 h
# A549-TP53BP1-CLTA = test system: A549-TP53BP1-CLTA
# In short: (§1)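 Live-cell features were measured per well and normalised to solvent control wells after fifteen gene-edited A549, HepG2 and WPMY1 reporter lines had been treated for 24 h at 0.3, 1, 3 or 9 µM in four wells each. A condition was deviating when ≥3 of 4 wells sat beyond the 95th percentile of control Euclidean distances. It was reproducible when the median replicate Pearson correlation exceeded the 95th percentile of non-replicates. Phenotypic activity demanded both.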
# HepG2-CANX-COX4 = test system: HepG2-CANX-COX4
# In short: as §1
# HepG2-GM130-SQSTM1 = test system: HepG2-GM130-SQSTM1
# In short: as §1
# HepG2-TP53BP1-CLTA = test system: HepG2-TP53BP1-CLTA
# In short: as §1
# HepG2-TUBA1B-RELA = test system: HepG2-TUBA1B-RELA
# In short: as §1
# WPMY1-ACTB-RAB5A = test system: WPMY1-ACTB-RAB5A
# In short: as §1
# WPMY1-CANX-COX4 = test system: WPMY1-CANX-COX4
# In short: as §1
# WPMY1-GM130-SQSTM1 = test system: WPMY1-GM130-SQSTM1
# In short: as §1
# WPMY1-TP53BP1-CLTA = test system: WPMY1-TP53BP1-CLTA
# In short: as §1
# WPMY1-TUBA1B-RELA = test system: WPMY1-TUBA1B-RELA
# In short: as §1
SMILES,lowest phenotypically active concentration (A549-TP53BP1-CLTA),lowest phenotypically active concentration (HepG2-CANX-COX4),lowest phenotypically active concentration (HepG2-GM130-SQSTM1),lowest phenotypically active concentration (HepG2-TP53BP1-CLTA),lowest phenotypically active concentration (HepG2-TUBA1B-RELA),lowest phenotypically active concentration (WPMY1-ACTB-RAB5A),lowest phenotypically active concentration (WPMY1-CANX-COX4),lowest phenotypically active concentration (WPMY1-GM130-SQSTM1),lowest phenotypically active concentration (WPMY1-TP53BP1-CLTA),lowest phenotypically active concentration (WPMY1-TUBA1B-RELA)
OC[C@H]1O[C@@H](n2cnc3c(NCc4ccco4)ncnc32)[C@H](O)[C@@H]1O [Kinetin riboside],3 µM,1 µM,3 µM,3 µM,1 µM,1 µM,3 µM,1 µM,1 µM,3 µM
COc1ccccc1S(=O)(=O)Nc1ccc2c(c1)CN(C)C(=O)N2,3 µM,3 µM,3 µM,3 µM,3 µM,3 µM,3 µM,3 µM,9 µM,3 µM
CC[C@]1(O)C[C@@H]2CN(CCc3c([nH]c4ccccc34)[C@@](C(=O)OC)(c3cc4c(cc3OC)N(C=O)[C@H]3[C@@](O)(C(=O)OC)[C@H](OC(C)=O)[C@]5(CC)C=CCN6CC[C@]43[C@@H]65)C2)C1 [vincristine],≤ 0.3 µM,≤ 0.3 µM,≤ 0.3 µM,≤ 0.3 µM,≤ 0.3 µM,≤ 0.3 µM,≤ 0.3 µM,≤ 0.3 µM,≤ 0.3 µM,≤ 0.3 µM
CN(C)C1CCN(C(=O)c2ccc(NC(=O)Nc3ccc(-c4nc(N5CCOCC5)nc(N5CCOCC5)n4)cc3)cc2)CC1,≤ 0.3 µM,≤ 0.3 µM,≤ 0.3 µM,≤ 0.3 µM,≤ 0.3 µM,≤ 0.3 µM,≤ 0.3 µM,≤ 0.3 µM,≤ 0.3 µM,≤ 0.3 µM
CCc1cc(-c2n[nH]c(C)c2-c2ccc3c(c2)OCCO3)c(O)cc1O,3 µM,3 µM,3 µM,3 µM,9 µM,3 µM,3 µM,3 µM,3 µM,3 µM
C[C@@H]1CN(CC(=O)Nc2ccc3c(c2)Cc2cccc(-c4cc(=O)cc(N5CCOCC5)o4)c2S3)C[C@H](C)O1,9 µM,3 µM,3 µM,3 µM,3 µM,3 µM,3 µM,3 µM,3 µM,9 µM
COCc1c(C(C)C)nc(C(C)C)c(/C=C/[C@@H](O)C[C@@H](O)CC(=O)O)c1-c1ccc(F)cc1 [cerivastatin],≤ 0.3 µM,≤ 0.3 µM,≤ 0.3 µM,≤ 0.3 µM,≤ 0.3 µM,≤ 0.3 µM,≤ 0.3 µM,≤ 0.3 µM,≤ 0.3 µM,≤ 0.3 µM
O=C(CCCCSc1nc(-c2ccc(-c3ccccc3)cc2)cc(=O)[nH]1)NO,≤ 0.3 µM,≤ 0.3 µM,≤ 0.3 µM,≤ 0.3 µM,≤ 0.3 µM,≤ 0.3 µM,≤ 0.3 µM,≤ 0.3 µM,≤ 0.3 µM,≤ 0.3 µM
c1ccc2c(c1)Cc1c(Nc3ccc4c(c3)OCCO4)n[nH]c1-2,3 µM,3 µM,9 µM,3 µM,3 µM,3 µM,3 µM,3 µM,3 µM,3 µM
CNC(=O)Nc1ccc(-c2nc(N3CC4CCC(C3)O4)c3cnn(C4CCC5(CC4)OCCO5)c3n2)cc1,≤ 0.3 µM,≤ 0.3 µM,≤ 0.3 µM,≤ 0.3 µM,≤ 0.3 µM,≤ 0.3 µM,≤ 0.3 µM,≤ 0.3 µM,≤ 0.3 µM,≤ 0.3 µM
CS(=O)(=O)c1cccc(CNc2nc(Nc3ccc4c(c3)CCC(=O)N4)ncc2C(F)(F)F)c1,3 µM,1 µM,3 µM,1 µM,1 µM,1 µM,3 µM,3 µM,1 µM,3 µM
O=C(NC(NC(=S)Nc1ccc(F)c([N+](=O)[O-])c1)C(Cl)(Cl)Cl)C(c1ccccc1)c1ccccc1 (stereo not given),9 µM,9 µM,9 µM,9 µM,9 µM,9 µM,9 µM,9 µM,9 µM,9 µM
CCNC(=O)c1noc(-c2cc(C(C)C)c(O)cc2O)c1-c1ccc(CN2CCOCC2)cc1,≤ 0.3 µM,≤ 0.3 µM,≤ 0.3 µM,≤ 0.3 µM,≤ 0.3 µM,≤ 0.3 µM,≤ 0.3 µM,≤ 0.3 µM,≤ 0.3 µM,≤ 0.3 µM
CC(C)c1cc(-c2n[nH]c(=O)n2-c2ccc3c(ccn3C)c2)c(O)cc1O [ganetespib],≤ 0.3 µM,≤ 0.3 µM,≤ 0.3 µM,≤ 0.3 µM,≤ 0.3 µM,≤ 0.3 µM,≤ 0.3 µM,≤ 0.3 µM,≤ 0.3 µM,≤ 0.3 µM
CCN(CC)c1ccc(/C=N/NC(=O)c2ccncc2)c(O)c1,1 µM,≤ 0.3 µM,≤ 0.3 µM,≤ 0.3 µM,1 µM,≤ 0.3 µM,≤ 0.3 µM,≤ 0.3 µM,≤ 0.3 µM,1 µM
COc1ccc2[nH]c(C(=O)c3ccccc3)cc2c1,≤ 0.3 µM,≤ 0.3 µM,≤ 0.3 µM,≤ 0.3 µM,≤ 0.3 µM,≤ 0.3 µM,3 µM,≤ 0.3 µM,≤ 0.3 µM,≤ 0.3 µM
COc1cc(C)c(Sc2cnc(NC(=O)c3ccc(CNC(C)C(C)(C)C)cc3)s2)cc1C(=O)N1CCN(C(C)=O)CC1 (stereo not given),9 µM,3 µM,3 µM,3 µM,3 µM,3 µM,3 µM,3 µM,3 µM,3 µM
COc1cc2nc(N3CCCN(C)CC3)nc(NC3CCN(Cc4ccccc4)CC3)c2cc1OC,1 µM,1 µM,≤ 0.3 µM,1 µM,≤ 0.3 µM,1 µM,1 µM,≤ 0.3 µM,1 µM,1 µM
Clc1ccc(C2(c3ccc(-c4cn[nH]c4)cc3)CCNCC2)cc1,≤ 0.3 µM,≤ 0.3 µM,≤ 0.3 µM,≤ 0.3 µM,≤ 0.3 µM,≤ 0.3 µM,≤ 0.3 µM,≤ 0.3 µM,1 µM,≤ 0.3 µM

SMILES,lowest phenotypically active concentration (A549-TP53BP1-CLTA),lowest phenotypically active concentration (HepG2-CANX-COX4),lowest phenotypically active concentration (HepG2-GM130-SQSTM1),lowest phenotypically active concentration (HepG2-TP53BP1-CLTA),lowest phenotypically active concentration (HepG2-TUBA1B-RELA),lowest phenotypically active concentration (WPMY1-ACTB-RAB5A),lowest phenotypically active concentration (WPMY1-CANX-COX4),lowest phenotypically active concentration (WPMY1-GM130-SQSTM1),lowest phenotypically active concentration (WPMY1-TP53BP1-CLTA),lowest phenotypically active concentration (WPMY1-TUBA1B-RELA)
Cn1cc(-c2[nH]c3cc(NC(=O)[C@H](N)C4CCCCC4)cc4c3c2C=NNC4=O)cn1,3 µM,3 µM,1 µM,3 µM,1 µM,≤ 0.3 µM,≤ 0.3 µM,≤ 0.3 µM,≤ 0.3 µM,≤ 0.3 µM
COc1cc2c(Nc3ccc(Br)cc3F)ncnc2cc1OCC1CCN(C)CC1 [vandetanib],3 µM,3 µM,3 µM,3 µM,1 µM,3 µM,3 µM,3 µM,9 µM,3 µM
Cc1ccc(/C(=C/CN2CCCC2)c2cccc(/C=C/C(=O)O)n2)cc1 [acrivastine],9 µM,9 µM,3 µM,9 µM,1 µM,1 µM,1 µM,1 µM,9 µM,1 µM
CC(=O)O[C@@]12CO[C@@H]1C[C@H](O)[C@@]1(C)C(=O)[C@H](O)C3=C(C)[C@@H](OC(=O)[C@H](O)[C@@H](NC(=O)OC(C)(C)C)c4ccccc4)C[C@](O)([C@@H](OC(=O)c4ccccc4)[C@H]21)C3(C)C [Docetaxel],≤ 0.3 µM,≤ 0.3 µM,≤ 0.3 µM,≤ 0.3 µM,≤ 0.3 µM,≤ 0.3 µM,≤ 0.3 µM,≤ 0.3 µM,≤ 0.3 µM,≤ 0.3 µM
CC(C)n1nc(-c2cc3cc(O)ccc3[nH]2)c2c(N)ncnc21,1 µM,≤ 0.3 µM,≤ 0.3 µM,3 µM,1 µM,1 µM,1 µM,1 µM,1 µM,3 µM
COc1cc(OC2CCN(C)CC2)ccc1Nc1ncc2c(n1)n(C1CCCC1)c(=O)n2C,3 µM,9 µM,3 µM,9 µM,9 µM,9 µM,9 µM,9 µM,9 µM,9 µM
O=C(OC12CC3CC(CC(C3)C1)C2)c1ccc(NCc2cc(O)ccc2O)cc1 [Adaphostin],9 µM,3 µM,3 µM,3 µM,3 µM,1 µM,1 µM,1 µM,3 µM,1 µM
Cc1cc(Nc2cc(N3CCN(C)CC3)nc(Sc3ccc(NC(=O)C4CC4)cc3)n2)[nH]n1,≤ 0.3 µM,≤ 0.3 µM,≤ 0.3 µM,≤ 0.3 µM,≤ 0.3 µM,≤ 0.3 µM,≤ 0.3 µM,≤ 0.3 µM,≤ 0.3 µM,≤ 0.3 µM
COc1cc(/C=C/c2ccc(OC)cc2OC)cc(OC)c1,1 µM,3 µM,3 µM,3 µM,3 µM,1 µM,1 µM,1 µM,1 µM,1 µM
Cc1ccc(NC(=O)CCCCCC(=O)Nc2ccccc2N)cc1,3 µM,9 µM,3 µM,3 µM,9 µM,9 µM,3 µM,9 µM,3 µM,9 µM
Cc1c(CN2CCN(C(=O)[C@H](C)O)CC2)sc2c(N3CCOCC3)nc(-c3cnc(N)nc3)nc12,≤ 0.3 µM,≤ 0.3 µM,≤ 0.3 µM,1 µM,≤ 0.3 µM,≤ 0.3 µM,≤ 0.3 µM,≤ 0.3 µM,≤ 0.3 µM,≤ 0.3 µM
Cc1cnc(NC(=O)Nc2cc(Br)c(C)cc2OC[C@@H]2CNCCO2)cn1,1 µM,9 µM,1 µM,1 µM,1 µM,≤ 0.3 µM,1 µM,3 µM,1 µM,1 µM
O=C(CCCc1ccc(-c2ccccc2F)cc1)Nc1ccc(O)cc1,1 µM,3 µM,3 µM,9 µM,3 µM,1 µM,1 µM,1 µM,1 µM,1 µM
Nc1ncnc(Nc2ccc(OCc3ccccc3)c(Cl)c2)c1/C=N/OCCN1CCOCC1,1 µM,–,9 µM,9 µM,9 µM,–,–,–,–,–
Nc1ncnc2c1c(-c1cnc3[nH]ccc3c1)nn2C1CCCC1,≤ 0.3 µM,≤ 0.3 µM,≤ 0.3 µM,≤ 0.3 µM,≤ 0.3 µM,1 µM,1 µM,1 µM,≤ 0.3 µM,1 µM
O=C(Nc1cccnc1)N1CCC(Cc2cccc(Oc3ccc(C(F)(F)F)cn3)c2)CC1,9 µM,–,–,9 µM,9 µM,–,–,9 µM,–,–
Cc1ccc(Nc2nccc(N(C)c3ccc4c(C)n(C)nc4c3)n2)cc1S(N)(=O)=O [pazopanib],1 µM,3 µM,3 µM,9 µM,–,9 µM,3 µM,–,–,3 µM
C=C1CN(Cc2ccc(C(=O)Nc3ccccc3N)cc2)C(=O)c2ccccc21,≤ 0.3 µM,≤ 0.3 µM,1 µM,1 µM,1 µM,≤ 0.3 µM,≤ 0.3 µM,≤ 0.3 µM,≤ 0.3 µM,3 µM
